Assay results reported in PubChem BioAssay (Tox21).
Inconclusive results are not listed. A number with no mark means an inactive call. Unless noted, calls come from the whole dose curve; as a rule, active = well fitted cell-killing curve with a large enough effect in the repeat runs; inconclusive = weak or mixed curves, or effect the other way; inactive = no such curve, though single readings can be large or run the other way.

Target: Retinoic acid receptor RXR-alpha (Homo sapiens) (UniProt P19793)
Test: qHTS assay to identify small molecule agonists of the RXR signaling pathway (AID 1159527; calls by dose curve; note: nearly all actives have a fitted effect of over 35% in size)
Conditions: HEK293T RXRa-UAS-bla, beta-lactamase ratio, 16 h; series mostly up to 76.8 µM; activation: at the top concentration
Summary of the method: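 GeneBLAzer RXR-alpha-UAS-bla HEK 293T cells in medium with 2% charcoal-stripped FBS, pre-incubated 5 hr at 37 C, then exposed to compounds 16 hr. Beta-lactamase reporter read by FRET substrate, 2 hr room temperature, 460/530 nm emission.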
% is set by controls: 0 for no effect and ±100 for the full control effect.

Sequence of Retinoic acid receptor RXR-alpha (Homo sapiens) (P19793 whole entry, looked up): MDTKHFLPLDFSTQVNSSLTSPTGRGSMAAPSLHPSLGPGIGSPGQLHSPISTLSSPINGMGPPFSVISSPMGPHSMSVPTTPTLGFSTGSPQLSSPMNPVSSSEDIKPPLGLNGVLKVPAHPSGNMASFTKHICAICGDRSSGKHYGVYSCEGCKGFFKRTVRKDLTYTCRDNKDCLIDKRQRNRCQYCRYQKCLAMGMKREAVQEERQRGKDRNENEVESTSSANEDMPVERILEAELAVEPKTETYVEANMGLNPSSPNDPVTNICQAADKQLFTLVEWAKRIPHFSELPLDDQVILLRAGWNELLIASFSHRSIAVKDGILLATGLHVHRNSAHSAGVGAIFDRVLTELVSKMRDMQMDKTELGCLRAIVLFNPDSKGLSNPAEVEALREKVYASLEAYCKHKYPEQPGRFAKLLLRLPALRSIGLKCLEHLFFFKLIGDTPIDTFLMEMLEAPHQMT

SMILES | activation
N#CCc1ccc(Cl)cc1 | -16%
Clc1ccc(Oc2ccccc2)cc1 | -2.34%
O=C(Cl)c1ccc(Cl)cc1 | 2.24%
CCOC(=O)c1ccccc1S(=O)(=O)NC(=O)Nc1nc(Cl)cc(OC)n1 | 1.79%
CC(=O)c1ccc(-c2ccccc2)cc1 | -15%
N#Cc1ccccc1Cl | 0.892%
Cc1ccc(CCl)cc1 | 0.0442%
CN(CCCC(O)c1cccnc1)N=O (configuration not stated) | 0.505%
Clc1ccc(-c2ccccc2)cc1 | -2.14%
COP(=O)(CCC(=O)NCO)OC | -1.56%
COC[C@H](C)N(C(=O)CCl)c1c(C)csc1C | -2.73%
CC(=[OH+])/C=C(/C)[O-].CC(=[OH+])/C=C(\C)[O-].CC(=[OH+])/C=C(\C)[O-].[Al] | 2.84%
CC(C)CBr | 4.96%
Oc1ccccc1Br | 2.89%
C[As+](C)(C)CC(=O)[O-] | 1.77%
COCC(=O)N(c1c(C)cccc1C)[C@H](C)C(=O)OC | 0.102%
CCc1ccccc1C | -6.37%
Cl/C=C\CCl | 0.822%

SMILES | activation
ClC1=C(Cl)[C@]2(Cl)[C@@H]3[C@@H](Cl)[C@H](Cl)C[C@@H]3[C@@]1(Cl)C2(Cl)Cl | 3.2%
ClCCN1CCOCC1 | 0.5%
N#Cc1ccccc1N | 0.803%
CC(=[OH+])/C=C(/C)[O-].CC(=[OH+])/C=C(\C)[O-].CC(=[OH+])/C=C(\C)[O-].[Fe] | -0.446%
CCOP(=S)(OCC)SCCS(=O)(=O)CC | -10.6%
Nc1ccc([N+](=O)[O-])cc1Cl | -11.1%
O=[N+]([O-])c1cc(Cl)ccc1Cl | -0.258%
ClCc1ccccc1CCl | 6.9%
CCSC(C)CC1CC(=O)C(/C(CC)=N/OC/C=C/Cl)=C(O)C1 (configuration not stated) | 0.892% [at 35.3 µM]
BrCC(Br)c1ccccc1 (configuration not stated) | 0.879%
C=CC(=O)N(C)C | 1.9%
Cc1cc(Cl)ccc1O[C@H](C)C(=O)O | 1.42%
ClC1=C(Cl)[C@]2(Cl)[C@@H]3[C@@H](Cl)[C@@H](Cl)C[C@@H]3[C@@]1(Cl)C2(Cl)Cl | -1.23%
C=CCOC(N)=O | -0.583%
COP(N)(=S)OC | 1.59%
C=COCCCl | -3.89%
Cn1[nH]nnc1=S | 3.34%

System: not listed separately
Test: qHTS assay to identify small molecule agonists of the RXR signaling pathway - cell viability counter screen (AID 1159529); note: nearly all actives have a fitted effect of over 50% in size
Conditions: RXR-alpha-bla HEK293T viability, CellTiter-Glo, 16 h; series mostly up to 76.8 µM; activity change, negative = cytotoxicity: at the top concentration
Summary of the method: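 RXR-alpha-UAS-bla HEK 293T cells in medium with 2% charcoal-stripped FBS were preincubated 5 hr, then exposed to compounds for 16 hr at 37 C. Viability was read as CellTiter-Glo luminescence after 30 min at room temperature.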

SMILES | activity change, negative = cytotoxicity
N#CCc1ccc(Cl)cc1 | -8.31%
Clc1ccc(Oc2ccccc2)cc1 | 0.803%
O=C(Cl)c1ccc(Cl)cc1 | 0.526%
CCOC(=O)c1ccccc1S(=O)(=O)NC(=O)Nc1nc(Cl)cc(OC)n1 | -1.08%
CC(=O)c1ccc(-c2ccccc2)cc1 | -14.6%
N#Cc1ccccc1Cl | 0.579%
Cc1ccc(CCl)cc1 | 2.46%
CN(CCCC(O)c1cccnc1)N=O (configuration not stated) | 14%
Clc1ccc(-c2ccccc2)cc1 | -4.11%
COP(=O)(CCC(=O)NCO)OC | 2.51%
COC[C@H](C)N(C(=O)CCl)c1c(C)csc1C | -4.42%
CC(=[OH+])/C=C(/C)[O-].CC(=[OH+])/C=C(\C)[O-].CC(=[OH+])/C=C(\C)[O-].[Al] | 12.8%
CC(C)CBr | -0.0322%
Oc1ccccc1Br | 2.28%
C[As+](C)(C)CC(=O)[O-] | -4.18%
COCC(=O)N(c1c(C)cccc1C)[C@H](C)C(=O)OC | 6.35%
CCc1ccccc1C | 0.924%
Cl/C=C\CCl | 3.74%
ClC1=C(Cl)[C@]2(Cl)[C@@H]3[C@@H](Cl)[C@H](Cl)C[C@@H]3[C@@]1(Cl)C2(Cl)Cl | -0.331%

SMILES | activity change, negative = cytotoxicity
ClCCN1CCOCC1 | 0.919%
C[C@@H](Oc1ccc(Cl)cc1Cl)C(=O)O | 2.68%
N#Cc1ccccc1N | 3.36%
CC(=[OH+])/C=C(/C)[O-].CC(=[OH+])/C=C(\C)[O-].CC(=[OH+])/C=C(\C)[O-].[Fe] | -7.09%
CCC(C)c1cc(C(C)(C)C)cc(-n2nc3ccccc3n2)c1O (configuration not stated) | -16.6% [at 35.3 µM]
CCOP(=S)(OCC)SCCS(=O)(=O)CC | 0.794%
Nc1ccc([N+](=O)[O-])cc1Cl | -13.8%
O=[N+]([O-])c1cc(Cl)ccc1Cl | 5.12%
ClCc1ccccc1CCl | -9.25%
CCSC(C)CC1CC(=O)C(/C(CC)=N/OC/C=C/Cl)=C(O)C1 (configuration not stated) | -17% [at 35.3 µM]
BrCC(Br)c1ccccc1 (configuration not stated) | -5.26%
C=CC(=O)N(C)C | 0.297%
Cc1cc(Cl)ccc1O[C@H](C)C(=O)O | -3.97%
ClC1=C(Cl)[C@]2(Cl)[C@@H]3[C@@H](Cl)[C@@H](Cl)C[C@@H]3[C@@]1(Cl)C2(Cl)Cl | 3.47%
C=CCOC(N)=O | 6.89%
COP(N)(=S)OC | -0.917%
C=COCCCl | -4.94%
Cn1[nH]nnc1=S | -5.03%
